High-throughput results as filed in PubChem BioAssay.
Most compounds without a hit are left out; they make up all but 6.9% or so of the library.
MCF10A rereplic: inducers of DNA re-replication in MCF 10A breast cells; MCF 10A DNA re-replication, Hoechst nuclear intensity, 48 h; Potency, µM (highest dose often 46.1 µM), for the others: at the top dose activity, positive = re-replication, actives largely listed as activators; hit rate 2.9% among 350,000; AID 624296; further: potency means the concentration at half of the fitted maximal effect; % of control where 0% means no effect; nearly all actives have a fitted effect of over 50% in size
SW480 rerep: DNA re-replication induction in SW480 cells; SW480 DNA re-replication, Hoechst DNA content imaging, 48 h; Potency, µM (top dose mostly 46.1 µM), inactives show at the highest dose re-replication activation, hits mostly activators; hit rate 1.8% among 340,000; AID 624297; further: potency means the concentration at half of the fitted maximal effect; % of control where 0% means no effect; nearly all actives have a fitted effect of over 55% in size
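Per well, 250 cells were exposed to pinned compound for 48 hr. Nuclear DNA was visualised with Hoechst (40 min, 37 C) and total object intensity recorded by fluorescence scanning.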
Vif-A3G inh: inhibitors of Vif-APOBEC3G interaction; Q9HC16; HeLa A3G-eYFP + Vif (tagged APOBEC3G with the HIV-1 protein that degrades it), YFP fluorescence, overnight; Potency, µM (top dose mostly 46.1 µM), for the others: at the top dose activity, negative = active, hits mostly inhibitors; hit rate 0.076% among 410,000; further: potency means the concentration at half of the fitted maximal effect; on the % scale 0 is the no-effect control and ±100 the full control effect; nearly all actives have a fitted effect of over 60% in size
Target sequence (Q9HC16 whole entry, looked up): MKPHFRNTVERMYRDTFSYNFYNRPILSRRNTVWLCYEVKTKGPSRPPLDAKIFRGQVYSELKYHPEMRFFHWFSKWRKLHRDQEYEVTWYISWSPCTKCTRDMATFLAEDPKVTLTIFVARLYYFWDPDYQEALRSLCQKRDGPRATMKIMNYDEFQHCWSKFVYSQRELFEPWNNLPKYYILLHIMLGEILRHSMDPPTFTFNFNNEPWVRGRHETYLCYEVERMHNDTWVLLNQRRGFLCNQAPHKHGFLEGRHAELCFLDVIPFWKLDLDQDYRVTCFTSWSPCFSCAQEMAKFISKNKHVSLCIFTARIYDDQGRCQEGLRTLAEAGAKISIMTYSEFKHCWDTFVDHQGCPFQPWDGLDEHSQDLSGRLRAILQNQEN
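HeLa cells stably expressing Vif and C-terminally eYFP-tagged A3G, seeded overnight at 37 deg C, then exposed to compound by pintool overnight at 37 deg C. Rise in yellow fluorescence (Ex 488/Em 500-530, Acumen) marks blocked Vif-driven A3G degradation.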
Vif-A3F inh: inhibitors of Vif-A3F interaction; AID 602313; hit rate 0.2% among 390,000; Potency, µM (series often up to 46.1 µM), without a hit: at the highest dose activity, negative = active; HeLa A3F-eYFP + Vif (tagged APOBEC3F with the HIV-1 protein that degrades it), YFP fluorescence increase; further: potency means the concentration at half of the fitted maximal effect; % of control where 0% means no effect; nearly all actives have a fitted effect of over 65% in size
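HeLa cells stably expressing A3F-eYFP plus Vif, plated and incubated overnight at 37 deg C, then exposed to compounds overnight at 37 deg C. Blocked degradation read as raised yellow fluorescence (Ex 488/Em 500-530).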
Giardia kill: Giardia lamblia killing; activity change, % at 7.66 µM, hits read low; hit rate 0.15% among 340,000; AID 540267; Giardia lamblia trophozoite viability; in the data active means activity change below about -80%; inconclusive means between about -30% and that limit;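 further: parasites exposed to compound for two days anaerobically before the ATP read; on the % scale 0 is the no-effect control and ±100 the full control effect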
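Luminescent ATP signal served as the viability read-out, measured 15-30 min after adding ATP detection reagent to trophozoites that had been incubated with compounds for 48 hrs at 37 deg C anaerobically at 100 cells/well.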
IL1B secr inh: inhibitors of inflammasome signaling (IL-1 beta secretion); THP-1 LPS/ATP IL-1B secretion, AlphaLISA, 16 h; hits give low values; activity change, % at 57.5 µM; hit rate 4.7% among 360,000; in the data active means activity change below about -50%; inconclusive means mostly about -30% to -49%; further: on the % scale 0 is the no-effect control and ±100 the full control effect
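Secreted IL-1B measured by AlphaLISA bead assay after 16 h compound exposure of THP-1 cells; compounds (final up to 57.5 uM) added 1 h before LPS (250 ng/mL) and ATP (1.25 mM) stimulation; lower signal means less secretion.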
Active calls of the source: *; ? = inconclusive; . = not tested or not shown. Unless noted, the call rests on the fitted dose curve; in most records, active means well fitted curve in the direction sought with a large enough effect; inconclusive means small, poorly fitted or top-dose-only effect, or another doubt; inactive means no such curve, though single readings can be large; an effect the other way counts as inactive or inconclusive.

SMILES	MCF10A rereplic	SW480 rerep	Vif-A3G inh	Vif-A3F inh	Giardia kill	IL1B secr inh
COCCNc1oc(-c2ccc(Cl)cc2)nc1C#N	12%	-9%	-3%	3%	-11	-56*
O=C1NC[C@H](Cc2ccccc2)N(C[C@H]2CCCN2C[C@H](Cc2ccc(O)cc2)N2C[C@H](Cc3ccc(O)cc3)N(CC3CCCCCC3)C(=O)C2=O)C1=O	2%	6%	-5%	3%	-1	?
COCCN(CCOC)c1ncnc2c1c(-c1ccccc1)cn2-c1ccc(C)c(Cl)c1	.	.	4%	-11%	.	.
CC1CC=CC2C1C(=O)N(Cc1ccccc1)C2c1ccc(/C=C/c2ccccc2)cc1F (configuration not stated)	.	.	1%	.	-29	.
COCc1oc2ccc(NS(=O)(=O)c3ccc(C)cc3)cc2c1C(=O)OC	.	.	?	-9%	.	.
Cc1ccc(CSc2nc3sc(C)c(C)c3c(=O)n2Cc2ccco2)cc1	-1%	-12%	-2%	-11%	21	-20
COc1ccc2sc(-c3ccc(N(C)C)cc3)c(C#Cc3cncn3C)c2c1	?	1.3µM*	?	-1%	-11	-6
c1csc(-c2cn3ccc4ccccc4c3n2)c1	11%	1%	-2%	1%	-14	-62*
CCOC(=O)C1=C(CC)Nc2ccccc2N=C1NC(=O)c1ccc(OC)c(S(=O)(=O)N2CCCCC2C)c1 (configuration not stated)	3.7µM*	8%	-1%	5%	-18	?
CCOCC(=O)Nc1ccc(-c2cn3c(C)csc3n2)cc1	.	.	1%	5%	.	.
O=C(/C=C/c1ccc(Cl)cc1)N(c1ccccn1)C1CCCCC1	19%	0%	-2%	-11%	8	-57*
c1ccc(CCNc2ccnc3cc4ccccc4cc23)cc1	16µM*	16µM*	-12%	-25%	11	-102*
COC(=O)c1sccc1S(=O)(=O)N(CC(=O)Nc1cccc(C)c1C)c1ccc(C)c(C)c1	.	.	-3%	4%	.	.
COc1ccccc1-n1cnc2cc(NCc3cccs3)ccc21	1.5µM*	2.1µM*	?	-12%	-11	-8
CCOC(=O)c1c(C)[nH]c(C(=O)OCC(=O)Nc2sccc2C(N)=O)c1C	21µM*	?	-22%	-14%	-5	-71*
CC(=O)n1cc(N(C(=O)CCl)c2ccc(C)cc2)c2ccccc21	15µM*	?	-28%	3%	0	-95*
O=C1c2[nH]nc(-c3ccccc3O)c2C(c2cccc(Cl)c2)N1Cc1ccco1 (configuration not stated)	7.3µM*	?	-21%	-3%	-1	-12
COC(=O)c1[nH]c2ccc(F)cc2c1NS(=O)(=O)c1ccc(OC)cc1	7.3µM*	4.6µM*	?	-1%	-6	41
CC1(C)CCCN(Cc2c(O)ccc3c(=O)c(-c4nc5ccccc5s4)c(N)oc23)C1	23µM*	-9%	-2%	-8%	-19	55
CC(=O)N1c2ccccc2N(Cc2ccc(C)cc2C)C(=O)C1(C)C	12µM*	18µM*	?	-2%	-1	84
Cc1ccc(C(=O)Nc2nnc(SCC(=O)N3CCCc4ccccc43)s2)cc1	?	4%	-5%	-3%	-125*	0
CCOC(=O)CNC(=O)CSc1nnc(NC(=O)c2ccc(C)cc2)s1	0%	0%	0%	0%	-87*	27
COCCCNc1nc(N)c([N+](=O)[O-])c(Nc2cc(OC)ccc2OC)n1	?	?	1%	-2%	-2	.
COCCNc1nc(NCc2cccc(OC)c2OC)c2sccc2n1	.	.	-3%	.	.	26
Cc1ccc(NC(=O)C2CCN(S(=O)(=O)c3c(C)noc3C)CC2)c(C)c1	.	.	4%	0%	.	.
COc1cccc(OC)c1-c1nn2c(-c3cc(-c4ccccc4)n[nH]3)nnc2s1	15µM*	9.2µM*	-24%	-1%	6	-2
O=C(COc1ccc(F)cc1Cl)Nc1cccc(S(=O)(=O)N2CCCC2)c1	-5%	-16%	2%	-6%	26	-52*
C[C@H](NC(=O)c1ccco1)C(=O)Nc1nc(-c2ccccn2)cs1	2%	?	-1%	0%	20	54
